According to the supplement of paper PMC11006884:
Of roughly 6,500 targets only a part is listed; those with a hit were picked by preference. About 2% of all pairs of compound and target were hits.

Chain of UniProt O75348 (O75348 whole entry, looked up): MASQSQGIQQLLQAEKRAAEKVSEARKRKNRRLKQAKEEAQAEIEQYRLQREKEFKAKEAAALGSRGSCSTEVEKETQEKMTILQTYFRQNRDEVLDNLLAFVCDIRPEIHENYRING
Chain of UniProt O43823 (O43823 whole entry, looked up): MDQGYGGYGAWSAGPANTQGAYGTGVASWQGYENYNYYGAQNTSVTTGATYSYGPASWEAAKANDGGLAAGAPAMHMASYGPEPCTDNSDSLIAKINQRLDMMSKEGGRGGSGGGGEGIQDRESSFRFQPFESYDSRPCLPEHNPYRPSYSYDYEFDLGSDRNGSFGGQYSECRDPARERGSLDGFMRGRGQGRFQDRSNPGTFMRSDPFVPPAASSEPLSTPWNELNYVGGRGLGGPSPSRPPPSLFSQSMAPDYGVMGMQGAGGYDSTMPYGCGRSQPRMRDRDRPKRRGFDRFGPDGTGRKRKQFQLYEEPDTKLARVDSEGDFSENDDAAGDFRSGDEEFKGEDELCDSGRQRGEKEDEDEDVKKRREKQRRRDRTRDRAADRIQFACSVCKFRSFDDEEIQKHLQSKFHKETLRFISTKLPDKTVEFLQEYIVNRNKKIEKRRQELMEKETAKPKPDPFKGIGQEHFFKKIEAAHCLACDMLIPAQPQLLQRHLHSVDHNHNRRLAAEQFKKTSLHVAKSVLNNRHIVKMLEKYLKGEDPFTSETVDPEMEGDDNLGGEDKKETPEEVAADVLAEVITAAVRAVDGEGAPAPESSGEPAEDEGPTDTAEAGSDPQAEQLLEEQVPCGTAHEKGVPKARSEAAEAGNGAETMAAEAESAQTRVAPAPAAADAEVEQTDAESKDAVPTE
Chain of UniProt O15067 (O15067 whole entry, looked up): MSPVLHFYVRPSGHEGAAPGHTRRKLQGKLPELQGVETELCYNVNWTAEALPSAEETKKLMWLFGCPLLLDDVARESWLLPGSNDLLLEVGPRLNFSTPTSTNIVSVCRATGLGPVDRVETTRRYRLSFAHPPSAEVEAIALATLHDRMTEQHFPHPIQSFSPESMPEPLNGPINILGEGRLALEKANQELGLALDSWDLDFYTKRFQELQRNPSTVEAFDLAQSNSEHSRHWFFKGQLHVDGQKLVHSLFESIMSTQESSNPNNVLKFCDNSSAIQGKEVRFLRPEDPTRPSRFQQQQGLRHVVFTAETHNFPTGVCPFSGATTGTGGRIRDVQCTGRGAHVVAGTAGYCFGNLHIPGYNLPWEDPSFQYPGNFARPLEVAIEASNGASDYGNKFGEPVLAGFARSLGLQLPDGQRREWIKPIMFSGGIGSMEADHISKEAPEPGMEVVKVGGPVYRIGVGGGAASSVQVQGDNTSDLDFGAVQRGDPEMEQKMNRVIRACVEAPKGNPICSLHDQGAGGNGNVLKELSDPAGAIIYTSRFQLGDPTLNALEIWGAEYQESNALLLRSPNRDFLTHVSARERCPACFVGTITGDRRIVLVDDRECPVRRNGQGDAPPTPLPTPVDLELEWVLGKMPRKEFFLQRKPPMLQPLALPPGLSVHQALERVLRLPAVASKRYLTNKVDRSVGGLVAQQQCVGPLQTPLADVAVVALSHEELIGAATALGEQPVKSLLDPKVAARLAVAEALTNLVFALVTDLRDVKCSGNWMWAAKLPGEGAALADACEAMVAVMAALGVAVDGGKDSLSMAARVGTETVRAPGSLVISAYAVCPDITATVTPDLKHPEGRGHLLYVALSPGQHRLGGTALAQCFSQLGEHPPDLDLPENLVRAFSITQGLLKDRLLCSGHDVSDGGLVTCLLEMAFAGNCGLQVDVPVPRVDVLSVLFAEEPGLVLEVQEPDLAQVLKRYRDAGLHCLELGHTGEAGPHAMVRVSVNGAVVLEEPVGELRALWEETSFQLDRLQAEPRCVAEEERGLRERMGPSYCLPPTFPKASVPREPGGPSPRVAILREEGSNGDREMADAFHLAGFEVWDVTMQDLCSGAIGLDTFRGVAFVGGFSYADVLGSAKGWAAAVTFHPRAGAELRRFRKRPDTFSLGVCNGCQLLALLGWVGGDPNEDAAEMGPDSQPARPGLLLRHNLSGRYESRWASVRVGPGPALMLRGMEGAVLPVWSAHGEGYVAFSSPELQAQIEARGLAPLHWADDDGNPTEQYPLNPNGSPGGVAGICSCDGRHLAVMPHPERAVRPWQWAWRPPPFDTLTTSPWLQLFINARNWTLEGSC
Chain of UniProt O00429 (O00429 whole entry, looked up): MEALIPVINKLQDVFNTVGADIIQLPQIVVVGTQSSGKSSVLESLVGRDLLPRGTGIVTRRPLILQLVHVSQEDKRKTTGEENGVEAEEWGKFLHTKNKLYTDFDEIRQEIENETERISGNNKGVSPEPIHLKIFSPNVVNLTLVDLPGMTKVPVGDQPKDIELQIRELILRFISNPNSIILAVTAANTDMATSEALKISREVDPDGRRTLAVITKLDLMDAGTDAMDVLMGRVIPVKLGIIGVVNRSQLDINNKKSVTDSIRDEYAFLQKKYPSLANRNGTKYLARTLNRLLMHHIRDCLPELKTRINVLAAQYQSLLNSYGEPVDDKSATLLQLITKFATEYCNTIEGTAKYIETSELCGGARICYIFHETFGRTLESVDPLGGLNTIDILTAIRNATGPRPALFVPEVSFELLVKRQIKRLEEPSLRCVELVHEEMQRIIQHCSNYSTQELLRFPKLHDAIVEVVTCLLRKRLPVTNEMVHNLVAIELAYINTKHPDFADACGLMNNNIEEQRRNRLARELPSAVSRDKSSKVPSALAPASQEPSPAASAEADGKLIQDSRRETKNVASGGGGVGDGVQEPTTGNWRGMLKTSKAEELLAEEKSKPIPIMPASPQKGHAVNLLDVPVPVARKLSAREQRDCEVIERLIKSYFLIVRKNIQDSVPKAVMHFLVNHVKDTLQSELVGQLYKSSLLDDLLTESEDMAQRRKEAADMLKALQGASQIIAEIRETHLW
Chain of UniProt O14662 (O14662 whole entry): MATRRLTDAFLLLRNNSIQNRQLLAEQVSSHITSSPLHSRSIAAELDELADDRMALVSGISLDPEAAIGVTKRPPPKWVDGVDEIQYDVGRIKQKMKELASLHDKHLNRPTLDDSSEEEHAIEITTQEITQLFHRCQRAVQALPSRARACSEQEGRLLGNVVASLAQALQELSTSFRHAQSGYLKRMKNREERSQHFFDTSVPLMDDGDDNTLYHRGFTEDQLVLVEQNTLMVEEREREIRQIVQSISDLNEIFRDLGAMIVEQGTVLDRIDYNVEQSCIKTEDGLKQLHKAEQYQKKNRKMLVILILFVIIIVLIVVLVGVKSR
Chain of UniProt O43719 (O43719 whole entry, looked up): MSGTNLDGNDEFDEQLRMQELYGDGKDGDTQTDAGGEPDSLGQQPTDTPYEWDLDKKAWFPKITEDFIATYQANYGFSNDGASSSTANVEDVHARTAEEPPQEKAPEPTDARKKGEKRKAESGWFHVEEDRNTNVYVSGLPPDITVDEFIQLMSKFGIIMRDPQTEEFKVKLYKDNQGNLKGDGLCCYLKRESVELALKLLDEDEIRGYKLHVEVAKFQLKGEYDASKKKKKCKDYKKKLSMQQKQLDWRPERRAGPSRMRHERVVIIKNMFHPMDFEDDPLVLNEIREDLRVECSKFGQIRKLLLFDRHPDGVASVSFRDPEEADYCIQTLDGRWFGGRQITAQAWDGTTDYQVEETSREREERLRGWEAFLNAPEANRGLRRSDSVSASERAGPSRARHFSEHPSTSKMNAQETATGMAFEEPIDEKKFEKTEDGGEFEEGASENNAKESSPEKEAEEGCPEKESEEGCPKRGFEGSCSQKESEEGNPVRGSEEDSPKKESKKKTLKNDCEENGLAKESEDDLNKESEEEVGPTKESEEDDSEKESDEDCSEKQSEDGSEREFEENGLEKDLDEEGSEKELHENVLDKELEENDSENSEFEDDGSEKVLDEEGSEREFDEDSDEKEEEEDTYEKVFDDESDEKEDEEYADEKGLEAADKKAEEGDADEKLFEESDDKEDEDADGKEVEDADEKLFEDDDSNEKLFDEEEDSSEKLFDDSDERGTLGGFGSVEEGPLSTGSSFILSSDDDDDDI
Chain of UniProt O75665 (O75665 whole entry): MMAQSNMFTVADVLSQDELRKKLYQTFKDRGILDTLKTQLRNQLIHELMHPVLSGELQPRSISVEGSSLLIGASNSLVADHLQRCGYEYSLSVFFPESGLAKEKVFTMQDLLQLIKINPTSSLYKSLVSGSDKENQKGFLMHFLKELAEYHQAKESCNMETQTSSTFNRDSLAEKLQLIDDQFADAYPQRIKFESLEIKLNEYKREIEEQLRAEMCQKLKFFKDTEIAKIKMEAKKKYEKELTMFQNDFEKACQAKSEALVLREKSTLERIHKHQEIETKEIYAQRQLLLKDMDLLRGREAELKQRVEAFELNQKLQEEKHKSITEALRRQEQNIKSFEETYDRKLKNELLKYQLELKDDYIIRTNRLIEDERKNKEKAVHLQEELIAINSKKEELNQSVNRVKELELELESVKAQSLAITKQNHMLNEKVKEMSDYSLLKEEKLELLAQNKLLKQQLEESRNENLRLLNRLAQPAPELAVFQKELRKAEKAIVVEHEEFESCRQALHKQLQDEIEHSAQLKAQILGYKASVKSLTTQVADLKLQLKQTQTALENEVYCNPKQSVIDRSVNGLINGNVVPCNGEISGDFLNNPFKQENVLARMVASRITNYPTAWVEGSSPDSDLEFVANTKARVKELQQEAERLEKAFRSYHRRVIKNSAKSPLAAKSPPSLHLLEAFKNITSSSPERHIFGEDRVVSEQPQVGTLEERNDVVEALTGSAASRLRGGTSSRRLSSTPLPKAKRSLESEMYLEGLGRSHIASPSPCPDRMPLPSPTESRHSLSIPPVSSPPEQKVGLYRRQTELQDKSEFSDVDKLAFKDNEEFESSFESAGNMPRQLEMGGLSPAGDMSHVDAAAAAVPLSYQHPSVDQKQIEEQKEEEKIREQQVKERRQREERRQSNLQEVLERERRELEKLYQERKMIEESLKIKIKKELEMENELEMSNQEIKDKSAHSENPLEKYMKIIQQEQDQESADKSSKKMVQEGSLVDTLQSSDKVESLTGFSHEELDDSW
Chain of UniProt O00244 (O00244 whole entry, looked up): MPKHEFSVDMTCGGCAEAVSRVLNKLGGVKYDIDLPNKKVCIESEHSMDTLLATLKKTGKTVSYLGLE

Each target was assayed with COC(=O)C#Cc1ccccc1 [methyl 3-phenylpropiolate] (assay: log2 ratio of iodoacetamide-alkyne labeling of the cysteine site, DMSO over compound (competition); higher = stronger covalent engagement of the cysteine by the compound, active = 1 or more). Details: 500 µM; treatment time 1 h; system: HEK293T cell lysate.
In short: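 Three replicates, each with duplicate channels, were prepared from HEK293T lysate (2 mg/mL) treated with vehicle or electrophile at 500 µM for 1 h at ambient temperature. Iodoacetamide alkyne was then applied for 1 h, and samples were clicked to sCIP-TMT reagents, pooled, trypsin-digested overnight at 37 °C, enriched on streptavidin, acid-eluted and analysed on Orbitrap Eclipse LC-MS/MS with FAIMS, with FragPipe quantification. The log2 competition ratio per cysteine is the mean control-channel divided by the mean compound-channel reporter intensity. Cysteines quantified in only one replicate were left out.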
In the case of VPS4B C240 (UniProt O75351), the “log2 ratio of iodoacetamide-alkyne labeling” value (“log2 ratio” for short) is reported as 0.188 (inactive).
In the case of UniProt A0MZ66_C565, the “log2 ratio” value is reported as 0.734 (inactive).
ATOX1 C12 (UniProt O00244) was tested, and the “log2 ratio” value was 1.27 (active).
In the case of ATP6V1G1 C104 (UniProt O75348), the “log2 ratio” value is reported as 0.03 (inactive).
With A0AVT1_C347 the “log2 ratio” value was 2.27 (active).
CD3EAP C107 (UniProt O15446) was tested, and the “log2 ratio” value was 0.723 (inactive).
For SF3B1 C1059 (UniProt O75533), the “log2 ratio” value was 0.247 (inactive).
HEXIM1 C79 (UniProt O94992) was tested, and the “log2 ratio” value was 1.3 (active).
In the case of ZZEF1 C2466 (UniProt O43149), the “log2 ratio” value is reported as -0.132 (inactive).
RPP40 C49 (UniProt O75818) was tested, and the “log2 ratio” value was 0.0974 (inactive).
TBC1D4 C1277 (UniProt O60343) was tested, and the “log2 ratio” value was 0.374 (inactive).
OFD1 C581 (UniProt O75665) was tested, and the “log2 ratio” value was 0.478 (inactive).
PRPF4 C237 (UniProt O43172) was tested, and the “log2 ratio” value was 1.42 (active).
In the case of EIF5B C720 (UniProt O60841), the “log2 ratio” value is reported as 0.266 (inactive).
For STX16 C150 (UniProt O14662), the “log2 ratio” value was 0.0256 (inactive).
TBC1D4 C6 (UniProt O60343) was tested, and the “log2 ratio” value was 0.373 (inactive).
For POLRMT C119 (UniProt O00411), the “log2 ratio” value was 1.22 (active).
For POLRMT C925 (UniProt O00411), the “log2 ratio” value was -0.0567 (inactive).
With KATNA1 C491 (UniProt O75449) the “log2 ratio” value was 0.112 (inactive).
In the case of DENR C13 (UniProt O43583), the “log2 ratio” value is reported as 0.235 (inactive).
In the case of PSMD11 C289 (UniProt O00231), the “log2 ratio” value is reported as 0.253 (inactive).
AP3D1 C137 (UniProt O14617) was tested, and the “log2 ratio” value was 0.262 (inactive).
In the case of FLNB C455 (UniProt O75369), the “log2 ratio” value is reported as 1.24 (active).
IDH3B C233 (UniProt O43837) was tested, and the “log2 ratio” value was 0.394 (inactive).
In the case of EIF5B C853 (UniProt O60841), the “log2 ratio” value is reported as 1 (active).
In the case of UniProt O00567_C211, the “log2 ratio” value is reported as 1.14 (active).
In the case of O15320_C147 (UniProt Q96PC5+O15320), the “log2 ratio” value is reported as -0.197 (inactive).
For PJA2 C224 (UniProt O43164), the “log2 ratio” value was 0.22 (inactive).
With UniProt O00567_C52 the “log2 ratio” value was 0.482 (inactive).
In the case of TRAFD1 C482 (UniProt O14545), the “log2 ratio” value is reported as 1.55 (active).
For PFAS C270 (UniProt O15067), the “log2 ratio” value was 0.115 (inactive).
AKAP8 C275 (UniProt O43823) was tested, and the “log2 ratio” value was 1.06 (active).
For DNM1L C361 (UniProt O00429), the “log2 ratio” value was 0.736 (inactive).
HTATSF1 C462 (UniProt O43719) was tested, and the “log2 ratio” value was 1.14 (active).
UniProt O75947_C101 was tested, and the “log2 ratio” value was 0.98 (inactive).
ARHGEF11 C1166 (UniProt O15085) was tested, and the “log2 ratio” value was 0.618 (inactive).
With PGRMC2 C159 (UniProt O15173) the “log2 ratio” value was 0.159 (inactive).
For HEXIM1 C18 (UniProt O94992), the “log2 ratio” value was 0.398 (inactive).
In the case of RIPK2 C414 (UniProt O43353), the “log2 ratio” value is reported as 1.35 (active).
